Results published in PubChem BioAssay.
The source made the active and inactive calls. Unless noted, how the calls were made is not given here.

Columns and labels:
[1] = test system: Wnt5a (protein binding on small-molecule microarray); assay: small molecules binding Wnt5a protein – biophysical, small-molecule microarray, 635/667 nm fluorescence, primary screen (AID 1142); details: 635 nm fluorescence, higher = more signal;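 further: fluorescence read at 667 nm with signal to noise per printed feature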
[2] = ATP-based viability of Huh7 replicon cells – cell-based, CellTiter-Glo luminescence, basal, 48 h, cytotoxicity control for HCV replication inhibitor project, primary screen (AID 1143); details: higher = more signal, called active from +8 up or from −8 down;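 further: Huh7 hepatoma cells carrying a hepatitis C replication reporter with no stimulus; test concentration not given here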
[3] = Pseudomonas biofilm growth suppression – PAO1 strain, BacTiter-Glo luminescence, LB-PBS, primary screen (AID 1144); details: P. aeruginosa PAO1 biofilm, 12 h, higher = more signal
[4] = basal CRE-LacZ reporter activity in PC12 – cell-based, unstimulated, primary screen (AID 1145); details: no forskolin, luminescence, 4.5 h, higher = more signal, called active from +8 up or from −8 down
[5] = forskolin-driven CRE-LacZ activity in PC12 – cell-based, CRE-LacZ reporter, forskolin-stimulated, primary screen (AID 1146); details: luminescence, 4.5 h, higher = more signal, called active from +8 up or from −8 down;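 further: PC12 cells with 6xCRE LacZ reporter stimulated by forskolin 10 µM; beta-galactosidase reporter signal reflecting CREB driven transcription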
[6] = biological target: Streptavidin (Streptomyces avidinii) (UniProt P22629); assay: compounds binding control protein streptavidin – biophysical, small-molecule microarray, 635/667 nm fluorescence, artefact control for SMM compound annotation, primary screen (AID 1147); details: higher = more signal;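 further: signal reflects streptavidin binding to arrayed compounds as a control protein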
[7] = probe aInhba binding on compound microarray – biochemical, small-molecule microarray, 635/667 nm fluorescence, primary screen (AID 1148); details: higher = more signal;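 further: score merges 667nm spot fluorescence with signal-to-noise for antibody binding to printed compounds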
Torsin-1A (Homo sapiens) [8] = biological target: Torsin-1A (Homo sapiens) (UniProt O14656); assay: TOR1A wild-type binding on microarray – cell lysate, small-molecule microarray, lysate, 635/667 nm, primary screen (AID 1149); details: COS7 hTOR1A-WT lysate, 635 nm fluorescence, higher = more signal
Torsin-1A (Homo sapiens) [9] = biological target: Torsin-1A (Homo sapiens) (UniProt O14656); assay: torsin A mutant lysate binding on microarrays – cell lysate, small-molecule microarray, COS7 lysate, 635/667 nm fluorescence, primary screen (AID 1150); details: COS7 hTOR1A mutant lysate, 635 nm fluorescence, higher = more signal;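 further: score pools 667 nm emission and signal to noise measuring lysate protein binding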
[10] = test system: Sonic hedgehog protein (Shh); assay: Sonic hedgehog microarray binding compounds – biochemical, small-molecule microarray, 635/667 nm fluorescence, primary screen (AID 1151); details: 635 nm fluorescence, higher = more signal;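 further: Shh protein binding to compounds spotted on small-molecule microarray slides; score combines spot fluorescence intensity with signal-to-noise across triplicate slides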

Streptavidin (Streptomyces avidinii), sequence (P22629 whole entry, looked up): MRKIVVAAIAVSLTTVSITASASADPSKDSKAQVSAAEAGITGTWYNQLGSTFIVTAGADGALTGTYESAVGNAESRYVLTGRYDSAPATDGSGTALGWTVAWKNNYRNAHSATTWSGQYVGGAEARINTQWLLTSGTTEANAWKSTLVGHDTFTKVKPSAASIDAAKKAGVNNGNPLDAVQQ
Torsin-1A (Homo sapiens), sequence (O14656 whole entry, looked up): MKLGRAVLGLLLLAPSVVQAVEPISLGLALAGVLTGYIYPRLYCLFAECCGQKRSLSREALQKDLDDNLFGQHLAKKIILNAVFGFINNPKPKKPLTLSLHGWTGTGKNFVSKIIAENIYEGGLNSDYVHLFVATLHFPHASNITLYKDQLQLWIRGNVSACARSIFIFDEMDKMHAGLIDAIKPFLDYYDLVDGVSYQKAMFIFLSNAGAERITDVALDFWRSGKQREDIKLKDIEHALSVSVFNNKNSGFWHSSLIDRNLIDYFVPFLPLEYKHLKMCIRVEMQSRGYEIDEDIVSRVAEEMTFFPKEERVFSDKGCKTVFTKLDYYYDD

SMILES | composite z-score [1] | z-score [2] | z-score [3] | z-score [4] | z-score [5] | composite z-score [6] | composite z-score [7] | composite z-score (Torsin-1A (Homo sapiens) [8]) | composite z-score (Torsin-1A (Homo sapiens) [9]) | composite z-score [10]
CC(C)=NOC(C)CN1CCCCc2nc(C)c(C)cc21 (stereo not given) | 0.243 | 0.479 (inactive) | 0.282 (inactive) | -0.236 (inactive) | 0.0266 (inactive) | -0.28 | 0.0314 | 0.765 | 0.346 | 0.681
CO[C@@H]1COC(=O)[C@@H]2CCCN2C(=O)[C@@H](C)COC(=O)CCC[C@H]1C | -0.0105 | -0.848 (inactive) | -0.506 (inactive) | 0.355 (inactive) | -0.269 (inactive) | 1.21 | -0.153 | 1.21 | 0.241 | 1.18
CO[C@H]1C[C@@H]2C[C@H](O)CC(CC(=O)O[C@@H](C=CCC(C)C)C[C@@H]3CC[C@H](C)[C@@H](C1)O3)O2 | 0.318 | -0.454 (inactive) | 0.883 (inactive) | 2.64 (inactive) | 0.405 (inactive) | 0.645 | -0.0494 | 0.778 | 0.183 | 1.02
CC(CCN1CCCc2nc(C)c(C)cc21)=NOC[C@@H](C)[C@H](OCc1ccccc1)C(C)C | -0.257 | -1.01 (inactive) | -0.47 (inactive) | -1.14 (inactive) | -0.186 (inactive) | -0.983 | -0.101 | -0.469 | -0.931 | 0.0185
COCOc1ccc(Br)cc1C(=O)C=Cc1ccc2c(c1)OCO2 | -0.18 | -3.9 (inactive) | -1.46 (inactive) | 15.5 (active) | 5.69 (inactive) | -0.0743 | -0.182 | 0.61 | 0.281 | 0.487
CCOC(=O)NN=C1C[C@@H](O)[C@@H](O)[C@@H]2[C@@H]3C(=O)N(CC)C(=O)[C@@H]3CC[C@H]12 | 0.0375 | 0.383 (inactive) | 0.345 (inactive) | -0.656 (inactive) | -0.628 (inactive) | 0.0571 | -0.252 | 0.399 | 0.441 | 0.0046
C=CC[C@@H]1C=CC(ON=C(C)C)[C@@H](CO)O1 (stereo not given in full) | -0.174 | 0.28 (inactive) | 0.0414 (inactive) | -1.13 (inactive) | -0.92 (inactive) | 0.543 | 0.0357 | 0.193 | -0.611 | -0.117
CC(C)=CCCC(C)=CCON=C1C[C@@H](O)[C@@H](O)[C@@H]2[C@@H]3C(=O)N(Cc4ccc5c(c4)OCO5)C(=O)[C@@H]3CC[C@@H]12 | -0.0188 | -0.292 (inactive) | 0.73 (inactive) | 0.252 (inactive) | 0.217 (inactive) | 1.19 | -0.0791 | 1.01 | 0.606 | 0.816
CCN1C(=O)[C@H]2[C@H]3[C@H](O)[C@H](O)CC(=NO[C@@H]4O[C@H](CO)[C@@H](O)[C@H](O)[C@H]4O)[C@H]3CC[C@H]2C1=O | 0.534 | -1.31 (inactive) | 0.427 (inactive) | 0.246 (inactive) | 0.322 (inactive) | 0.473 | -0.0873 | 0.261 | 0.577 | 0.47
CN1CCc2nc(-c3ccccc3)c(-c3ccccc3)cc2C1 | 0.0321 | 0.55 (inactive) | 0.99 (inactive) | 1.65 (inactive) | 0.0655 (inactive) | 0.0666 | -0.176 | 0.214 | 0.539 | 0.464
C[C@@H]1CC[C@@H](C(=O)O)N[C@H]1c1cccc(N2CCOCC2)c1 | -0.0449 | -0.538 (inactive) | -1.08 (inactive) | -0.974 (inactive) | -1.29 (inactive) | 0.032 | -0.273 | 0.482 | 0.944 | 0.908
CC(CCN1CCCCc2nc(C)c(C)cc21)=NO[C@@H](C)c1cc(-c2c(C)cc(C)cc2C)no1 | -0.525 | -3.04 (inactive) | -0.425 (inactive) | 1.9 (inactive) | 1.02 (inactive) | -1.23 | -0.211 | -1.18 | -0.956 | -0.235
CC(CCC(=O)OC[C@H]1O[C@H](C#Cc2ccccc2)C=C[C@@H]1Oc1ccc(C)cc1)=NO[C@@H](C)c1cc(-c2c(C)cc(C)cc2C)no1 | -0.693 | -0.629 (inactive) | -0.702 (inactive) | 0.085 (inactive) | 1.02 (inactive) | -0.831 | -0.242 | -2.59 | -1.74 | -0.719
COC(=O)[C@H](C)NC(=O)CCC1CC(OC(=O)NCc2ccc3c(c2)OCO3)CC2(CCCC(COC(=O)NCCCN3CCCC3=O)O2)O1 (stereo not given in full) | 0.151 | -0.849 (inactive) | -0.202 (inactive) | 0.108 (inactive) | 0.833 (inactive) | 0.53 | 0.111 | 0.447 | 0.323 | 0.78
CCN1C(=O)[C@H]2[C@H]3[C@H](O)[C@H](O)CC(=NO[C@@H]4O[C@H](COC(C)=O)[C@@H](OC(C)=O)[C@H](OC(C)=O)[C@H]4OC(C)=O)[C@@H]3CC[C@H]2C1=O | 0.352 | 0.772 (inactive) | 1.22 (inactive) | -0.882 (inactive) | 0.171 (inactive) | 0.0251 | -0.0221 | 0.331 | 0.0248 | 1.03
CCOC(=O)CCN1C(=O)[C@H]2[C@H]3[C@H](O)[C@H](O)CC(=NO[C@@H]4O[C@H](CO)[C@@H](O)[C@H](O)[C@H]4O)[C@H]3CC[C@H]2C1=O | -0.167 | 0.38 (inactive) | 0.132 (inactive) | 0.241 (inactive) | 0.497 (inactive) | -0.0432 | -0.05 | 0.629 | 0.307 | 0.493
CON=C[C@@H](OC)[C@H](C)C=CCC(=O)OC | -0.115 | -0.569 (inactive) | 0.157 (inactive) | 0.257 (inactive) | 0.034 (inactive) | -0.0172 | -0.0762 | 0.752 | -0.0215 | 0.183
CCOC(=O)[C@H](Cc1ccccc1)NC(=O)CCC1CC(OC(=O)NCc2cccc3ccccc23)CC2(CCCC(COC(=O)NCCOc3ccccc3)O2)O1 (stereo not given in full) | -0.0525 | -2.73 (inactive) | -1.35 (inactive) | -0.523 (inactive) | 0.57 (inactive) | 0.419 | 0.0667 | 0.0468 | 1.47 | 0.825
CON(C)C(=O)c1nnc2c(n1)[nH]c1ccccc12 | 0.0269 | 0.569 (inactive) | 0.555 (inactive) | 0.198 (inactive) | 0.275 (inactive) | 0.153 | -0.101 | 0.275 | 0.333 | 0.928
CCOC(=O)[C@H](Cc1ccccc1)NC(=O)CCC1CC(OC(=O)NCc2cccc3ccccc23)CC2(CCCC(COC(=O)NCc3ccc4c(c3)OCO4)O2)O1 (stereo not given in full) | 0.123 | -0.301 (inactive) | -0.548 (inactive) | -0.0767 (inactive) | -0.0564 (inactive) | -0.0007 | -0.0762 | 0.0755 | -0.497 | 0.466
O=C1C=C[C@@H](O)[C@@H]2[C@@H]3C(=O)N(Cc4ccc5c(c4)OCO5)C(=O)[C@@H]3CC[C@@H]12 | 0.538 | -0.655 (inactive) | 0.917 (inactive) | -0.567 (inactive) | -0.332 (inactive) | 0.283 | -0.307 | 0.376 | 0.123 | 0.499
COC(=O)[C@@H]1CC[C@H](C)[C@@H](c2ccc(C)cc2)N1C(=O)c1ccc(C=NOC[C@H]2O[C@H](c3ccccc3)C=C[C@@H]2Oc2ccc(OC)cc2)cc1 | -0.134 | -0.814 (inactive) | 0.605 (inactive) | 0.253 (inactive) | 0.718 (inactive) | -0.216 | 0.0018 | -0.671 | -0.329 | 0.415
CCOC(=O)[C@H](Cc1ccccc1)NC(=O)CCC1CC(OC(=O)NCCc2ccc(F)cc2)CC2(CCCC(COC(=O)NCCC(C)C)O2)O1 (stereo not given in full) | 0.446 | 0.0118 (inactive) | -0.275 (inactive) | 1.09 (inactive) | 0.956 (inactive) | 0.496 | -0.183 | 0.0817 | 0.34 | 1.68
COC(=O)CC=C[C@@H](C)[C@@H](C=NOC(C)CN1CCCCc2nc(C)c(C)cc21)OC (stereo not given in full) | 0.263 | -0.211 (inactive) | 0.763 (inactive) | 1.41 (inactive) | 0.802 (inactive) | 0.405 | -0.239 | 3.19 | 2.65 | 1.79
COC(=O)[C@H](C)NC(=O)CCC1CC(OC(=O)NCc2ccc3c(c2)OCO3)CC2(CCCC(COC(=O)NCc3ccccc3)O2)O1 (stereo not given in full) | 0.298 | -0.268 (inactive) | -0.801 (inactive) | -0.345 (inactive) | -0.169 (inactive) | 0.115 | -0.0136 | 0.283 | 0.177 | 1.38
COc1cccc([C@H](O)Cn2cc(-c3ccc(CON=C(C)C)cc3)nn2)c1 | -0.0033 | -0.385 (inactive) | -0.24 (inactive) | 1.55 (inactive) | -0.222 (inactive) | -0.207 | 0.0082 | 0.0944 | 0.271 | -0.348
O=C1CCCC=C1C(O)c1ccc([N+](=O)[O-])cc1 (stereo not given) | 0.042 | 1.18 (inactive) | 0.843 (inactive) | -0.706 (inactive) | 0.126 (inactive) | 0.0753 | -0.212 | 0.911 | 0.0183 | -0.676
CC=CC1=C(CO)[C@H](O)[C@H]2O[C@H]2[C@@H]1O | 0.0984 | -0.0795 (inactive) | -0.549 (inactive) | -0.525 (inactive) | 1.26 (inactive) | 0.162 | 1.37 | 0.587 | 0.131 | 0.875
COC(=O)CC=C[C@@H](C)[C@@H](C=NOC[C@@H](C)[C@H](OCc1ccccc1)C(C)C)NS(=O)(=O)c1ccc(C)cc1 | -0.122 | -0.7 (inactive) | 0.904 (inactive) | 2.87 (inactive) | 0.447 (inactive) | -0.784 | -0.29 | 0.331 | 0.0147 | 0.587
CCCNC(=O)OC[C@H]1O[C@H](CCON=C[C@@H](C)[C@H](OCc2ccccc2)C(C)C)C=C[C@@H]1Oc1ccc(OC)cc1 | -0.146 | -1.1 (inactive) | -0.107 (inactive) | 1.28 (inactive) | -0.0248 (inactive) | -0.19 | -0.104 | -0.0998 | 0.733 | 0.0021
